Records with an inconclusive call do not appear. The source made the active and inactive calls. Unless noted, calls come from the whole dose curve; as a rule, active = well fitted curve in the direction sought with a large enough effect in the repeat runs; inconclusive = weak or mixed curves; inactive = no such curve, though single readings can be large; an effect the other way counts as inactive or inconclusive.
Key:
[1] = qHTS assay to identify small molecule agonists of the sonic hedgehog signaling (Shh) pathway (AID 1259368; calls by dose curve;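 note: NIH/3T3-derived 3T3Gli1-Luc cells carrying a stable Gli1-driven firefly luciferase reporter; nearly all actives have a fitted effect of over 15% in size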); details: NIH/3T3 Gli1-Luc reporter, luciferase, 24 h; series mostly up to 92.4 µM
How it was run: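 Luminescence was read after 30 min at room temperature with luciferase reagent. Before that, 3T3Gli1-Luc cells (NIH/3T3 clone, stable Gli1-Luc reporter; 2,000/well) were exposed to compounds for 24 hr at 37C, 5% CO2, compounds being added 4 hr post-plating.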

[2] = qHTS assay to identify small molecule antagonists of the sonic hedgehog signaling (Shh) pathway (AID 1259369; calls by dose curve; note: nearly all actives have a fitted effect of over 45% in size); details: NIH/3T3 Gli1-Luc reporter, Shh antagonist, luminescence 24 h; series mostly up to 92.4 µM
How it was run: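 Antagonist mode: compound added to 3T3 Gli1-Luc cells followed by conditioned-medium stimulation, 24 h at 37 C, 5% CO2. Inhibition taken as loss of Gli1-driven luciferase luminescence.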

[3] = qHTS assay to identify small molecule agonists of the androgen receptor (AR) signaling pathway in the presence of an antagonist - cell viability counter screen (AID 1259379); details: MDA-kb2 viability, CellTiter-Fluor, 16 h; series mostly up to 92.4 µM;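 note: MDA-kb2 human breast cancer cells carrying an MMTV luciferase reporter; nearly all actives have a fitted effect of over 25% in size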
How it was run: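 Cytotoxicity counter-screen run in the same wells as the nilutamide-challenged (3.0 µM final) AR agonist assay in MDA-kb2 cells. Compounds tested at 15 concentrations for 16 h, 37 °C without CO2; CellTiter-Fluor fluorescence read.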

[4] = qHTS assay to identify small molecule agonists of the estrogen receptor beta (ER-beta) signaling pathway - cell viability counter screen (AID 1259380); details: ER-beta-bla HEK293T viability, CellTiter-Glo luminescence, 16 h; series mostly up to 92.4 µM; note: nearly all actives have a fitted effect of over 30% in size
How it was run: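 Cell viability counter screen: CellTiter-Glo luminescence (30 min, room temperature) measured in the same wells as the beta-lactamase readout, after 16 hr compound exposure at 37C of ER-beta-bla HEK293T cells in 2% charcoal-stripped FBS medium.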

[5] = qHTS assay to identify small molecule antagonists of the estrogen receptor beta (ER-beta) signaling pathway - cell viability counter screen (AID 1259382); details: ER-beta-UAS-bla HEK293T viability, CellTiter-Glo luminescence, 16 h; series mostly up to 92.4 µM;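 note: HEK293T cells carrying ER-beta-UAS-bla reporter stimulated with estradiol; nearly all actives have a fitted effect of over 55% in size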
How it was run: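 Cytotoxicity was measured in the same wells by CellTiter-Glo luminescence after 30 min at room temperature. Cells were ER-beta-bla HEK293T in charcoal-stripped serum, given compound together with 1 nM E2 and incubated 16 h at 37C.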

[6] = qHTS assay to identify small molecule agonists or antagonists of the thyroid stimulating hormone receptor (TSHR) signaling pathway - wild type cell line counter screen (AID 1259384; calls by dose curve); details: HEK293 wild type, cAMP HTRF counter-screen; series mostly up to 92.4 µM
How it was run: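 Wild-type Hek293 cells, 800/well, 18 h at 37C, then compound with Ro20-1724 for 30 min RT. cAMP by HTRF (cAMP-d2/anti-cAMP cryptate), 1 h RT, fluorescence read. 15 concentrations, triplicates.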

[7] = target: Thyrotropin receptor (Homo sapiens) (UniProt P16473); experiment: qHTS assay to identify small molecule antagonists of the thyroid stimulating hormone receptor (TSHR) signaling pathway (AID 1259385; calls by dose curve; note: nearly all actives have a fitted effect of over 20% in size); details: TSHR-HEK293 cAMP HTRF, TSH-stimulated antagonist mode; series mostly up to 92.4 µM
How it was run: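 TSHR-HEK293 cells (800/well) plated 18 h, then compounds with Ro20-1724 and TSH at 1.5 ng/mL final, 30 min at room temperature. cAMP quantified by HTRF (cAMP-d2/anti-cAMP-cryptate, 1 h); 15 concentrations in triplicate.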

[8] = qHTS assay to identify small molecule agonists of the estrogen receptor alpha (ER-alpha) signaling pathway in the presence of an antagonist - cell viability counter screen (AID 1259386); details: VM7Luc4E2 viability, CellTiter-Fluor fluorescence, 22 h; series mostly up to 92.4 µM; note: nearly all actives have a fitted effect of over 30% in size
How it was run: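 Compounds tested at 15 concentrations for 22 h at 37C alongside 10.0nM (final) ICI-182,780 antagonist, in VM7Luc4E2 cells grown in phenol red-free, charcoal-stripped medium. Viability read by CellTiter-Fluor fluorescence after 1 h reagent incubation.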

[9] = target: Progesterone receptor (Homo sapiens) (UniProt P06401); experiment: qHTS assay to identify small molecule agonists of the progesterone receptor (PR) signaling pathway (AID 1346784; calls by dose curve; note: nearly all actives have a fitted effect of over 30% in size); details: PR-UAS-bla HEK293T, beta-lactamase FRET ratio, 16 h; series mostly up to 92.4 µM
How it was run: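 The screen uses PR-UAS-bla HEK 293T cells in charcoal-stripped serum (2%). Compounds are applied for 16 hr at 37C after a 6 hr pre-incubation, and reporter activity is detected with a FRET beta-lactamase substrate after 2 hr at room temperature.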

[10] = target: Progesterone receptor (Homo sapiens) (UniProt P06401); experiment: qHTS assay to identify small molecule antagonists of the progesterone receptor (PR) signaling pathway (AID 1346795; active = well fitted inhibition curve with a large enough effect in the signal ratio in the repeat runs, not every such curve was filed as active; the % refers to the signal ratio); details: PR-UAS-bla HEK293T, beta-lactamase FRET ratio, 16 h; series mostly up to 92.4 µM
How it was run: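 After 6 hr plating at 37C in 2% stripped-serum medium, PR-UAS-bla HEK293T cells got compounds, then 1 nM R5020. Sixteen hours later, LiveBLAzer substrate was applied for 2 hr at room temperature and fluorescence was recorded.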

[11] = qHTS assay to identify small molecule agonists of the progesterone receptor (PR) signaling pathway - cell viability counter screen (AID 1346799; calls by dose curve; note: nearly all actives have a fitted effect of over 45% in size); details: PR-UAS-bla HEK293T viability, CellTiter-Glo luminescence, 16 h; series mostly up to 92.4 µM
How it was run: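 Viability was scored by ATP luminescence (CellTiter-Glo, 30 min, room temperature) in the same wells used for the reporter readout, after 16 hr compound exposure of PR-UAS-bla HEK293T cells.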

[12] = qHTS assay to identify small molecule antagonists of the TGF-beta/Smad signaling pathway - cell viability counter screen (AID 1346824); details: SBE-bla HEK293T viability, CellTiter-Glo luminescence; series mostly up to 76.8 µM; note: nearly all actives have a fitted effect of over 50% in size
How it was run: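 SBE-bla HEK 293T cells, incubated overnight, then compound plus 0.25 ng/mL TGF-beta1 (stock added) for 5 hr at 37 C. Viability was read in the same wells by CellTiter-Glo luminescence after 30 min at room temperature.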

[13] = qHTS assay to identify small molecule agonists of the TGF-beta/Smad signaling pathway - cell viability counter screen (AID 1346829); details: SBE-bla HEK293T viability, CellTiter-Glo luminescence, 5 h; series mostly up to 76.8 µM; note: top concentration of the series differs between compounds; nearly all actives have a fitted effect of over 45% in size
How it was run: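 Luminescence from CellTiter-Glo, read after a 30 min room-temperature incubation, gives cell viability of SBE-bla HEK 293T cells treated 5 hr with compounds at 37 C.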

[14] = target: Estrogen receptor (Homo sapiens) (UniProt P03372); experiment: qHTS assay to identify small molecule agonists of the estrogen receptor alpha (ER-alpha) signaling pathway in the presence of an antagonist (AID 1259383; calls by dose curve; note: top concentration of the series differs between compounds; nearly all actives have a fitted effect of over 15% in size); details: VM7Luc4E2 cells, ERE-luciferase, +ICI-182,780, 22 h; series mostly up to 92.4 µM
How it was run: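 Agonist-mode confirmation run in the presence of 10.0nM (final) ICI-182,780 antagonist. The reporter was ERE-driven luciferase in VM7Luc4E2 cells, grown in charcoal-stripped serum. Cells were exposed to 15-concentration compound series for 22hr, then ONE-Glo luminescence was read.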

[15] = qHTS assay to identify small molecule antagonists of the progesterone receptor (PR) signaling pathway - cell viability counter screen (AID 1346798); details: PR-UAS-bla HEK293T viability, CellTiter-Glo luminescence, 16 h; series mostly up to 92.4 µM; note: nearly all actives have a fitted effect of over 50% in size
How it was run: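 Viability was determined by ATP-based luminescence (CellTiter-Glo) in PR-UAS-bla HEK293T cells cultured in 2% charcoal-stripped serum and incubated 16 hr with compounds under R5020 stimulation.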

[16] = qHTS assay to identify small molecule agonists of the TGF-beta/Smad signaling pathway (AID 1346859; active = well fitted activation curve with a large enough effect in the signal ratio in the repeat runs, not every such curve was filed as active; the % refers to the signal ratio); details: SBE-bla HEK293T, TGF-beta/Smad beta-lactamase reporter, 5 h; series mostly up to 76.8 µM
How it was run: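 Dual-wavelength fluorescence (460/530 nm emission) quantified beta-lactamase expression under the Smad binding element in HEK 293T cells following 5 hr compound treatment at 37 C.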

[17] = target: Thyrotropin-releasing hormone receptor (Homo sapiens) (UniProt P34981); experiment: qHTS assay to identify small molecule antagonists of the thyrotropin-releasing hormone receptor (TRHR) signaling pathway (AID 1346877; active = well fitted inhibition curve with a large enough effect in the repeat runs, not every such curve was filed as active); details: TRHR-HEK293, TRH-induced calcium fluorescence, antagonist mode; series mostly up to 51.3 µM
How it was run: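 Antagonist mode: after a 5 min room-temperature compound exposure, cells were stimulated with 1 nM (final) TRH. Dye-loaded TRHR-HEK293 cells were used, and calcium-dependent fluorescence was followed for 3 min, with 15-point titrations run in triplicate.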

Measured: Potency

Progesterone receptor (Homo sapiens), sequence (P06401 whole entry, looked up): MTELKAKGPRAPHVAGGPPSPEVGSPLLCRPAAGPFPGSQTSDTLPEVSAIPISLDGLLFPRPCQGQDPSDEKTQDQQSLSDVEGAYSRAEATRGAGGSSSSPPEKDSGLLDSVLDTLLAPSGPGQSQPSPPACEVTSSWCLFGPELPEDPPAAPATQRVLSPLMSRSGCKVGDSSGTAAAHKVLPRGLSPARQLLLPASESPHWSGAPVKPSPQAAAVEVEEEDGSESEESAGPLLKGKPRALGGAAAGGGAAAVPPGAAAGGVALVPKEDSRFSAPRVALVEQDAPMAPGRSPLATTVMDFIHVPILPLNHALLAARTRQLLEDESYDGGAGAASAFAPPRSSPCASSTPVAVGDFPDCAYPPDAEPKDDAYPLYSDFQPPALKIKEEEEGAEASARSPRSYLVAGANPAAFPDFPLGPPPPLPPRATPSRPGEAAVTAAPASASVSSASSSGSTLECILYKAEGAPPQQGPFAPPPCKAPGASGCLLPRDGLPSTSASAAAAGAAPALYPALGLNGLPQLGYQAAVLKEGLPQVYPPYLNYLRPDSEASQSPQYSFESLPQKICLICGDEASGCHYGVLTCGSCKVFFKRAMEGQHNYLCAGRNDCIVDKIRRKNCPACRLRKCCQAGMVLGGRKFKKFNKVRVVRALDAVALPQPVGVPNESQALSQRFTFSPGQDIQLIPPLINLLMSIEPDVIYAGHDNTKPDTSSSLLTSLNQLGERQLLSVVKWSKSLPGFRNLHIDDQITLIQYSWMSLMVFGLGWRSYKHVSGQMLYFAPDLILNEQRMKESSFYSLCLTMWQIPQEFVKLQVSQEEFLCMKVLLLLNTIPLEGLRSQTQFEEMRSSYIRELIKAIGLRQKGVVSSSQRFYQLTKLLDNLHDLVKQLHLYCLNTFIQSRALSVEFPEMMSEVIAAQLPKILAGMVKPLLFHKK
Thyrotropin-releasing hormone receptor (Homo sapiens), sequence (P34981 whole entry, looked up): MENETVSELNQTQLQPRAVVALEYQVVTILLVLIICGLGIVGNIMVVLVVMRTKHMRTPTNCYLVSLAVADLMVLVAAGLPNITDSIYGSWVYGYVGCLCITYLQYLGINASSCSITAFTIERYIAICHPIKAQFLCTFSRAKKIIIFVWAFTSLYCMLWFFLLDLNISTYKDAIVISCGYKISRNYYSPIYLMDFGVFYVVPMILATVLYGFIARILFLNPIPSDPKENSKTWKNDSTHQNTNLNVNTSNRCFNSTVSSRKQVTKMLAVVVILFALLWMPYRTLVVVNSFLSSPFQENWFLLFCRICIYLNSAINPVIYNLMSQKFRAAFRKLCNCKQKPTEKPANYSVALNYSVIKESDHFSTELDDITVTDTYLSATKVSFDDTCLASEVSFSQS
Estrogen receptor (Homo sapiens), sequence (P03372 whole entry, looked up): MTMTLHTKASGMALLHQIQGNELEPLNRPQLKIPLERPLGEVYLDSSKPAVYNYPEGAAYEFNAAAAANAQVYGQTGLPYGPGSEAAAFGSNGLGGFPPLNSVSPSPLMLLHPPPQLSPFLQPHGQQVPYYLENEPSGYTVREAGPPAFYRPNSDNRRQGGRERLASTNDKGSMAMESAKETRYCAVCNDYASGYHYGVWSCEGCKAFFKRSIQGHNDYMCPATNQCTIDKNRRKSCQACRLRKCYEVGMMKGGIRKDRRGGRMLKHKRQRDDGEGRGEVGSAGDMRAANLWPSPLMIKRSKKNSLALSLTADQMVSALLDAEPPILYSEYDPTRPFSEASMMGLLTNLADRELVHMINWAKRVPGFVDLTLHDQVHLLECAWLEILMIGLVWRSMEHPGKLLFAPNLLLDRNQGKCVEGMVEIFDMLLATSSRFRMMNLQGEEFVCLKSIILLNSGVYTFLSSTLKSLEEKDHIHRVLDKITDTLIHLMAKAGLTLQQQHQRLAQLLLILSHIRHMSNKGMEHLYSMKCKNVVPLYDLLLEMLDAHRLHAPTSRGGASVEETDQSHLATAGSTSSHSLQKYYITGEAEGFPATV
Thyrotropin receptor (Homo sapiens), sequence (P16473 whole entry, looked up): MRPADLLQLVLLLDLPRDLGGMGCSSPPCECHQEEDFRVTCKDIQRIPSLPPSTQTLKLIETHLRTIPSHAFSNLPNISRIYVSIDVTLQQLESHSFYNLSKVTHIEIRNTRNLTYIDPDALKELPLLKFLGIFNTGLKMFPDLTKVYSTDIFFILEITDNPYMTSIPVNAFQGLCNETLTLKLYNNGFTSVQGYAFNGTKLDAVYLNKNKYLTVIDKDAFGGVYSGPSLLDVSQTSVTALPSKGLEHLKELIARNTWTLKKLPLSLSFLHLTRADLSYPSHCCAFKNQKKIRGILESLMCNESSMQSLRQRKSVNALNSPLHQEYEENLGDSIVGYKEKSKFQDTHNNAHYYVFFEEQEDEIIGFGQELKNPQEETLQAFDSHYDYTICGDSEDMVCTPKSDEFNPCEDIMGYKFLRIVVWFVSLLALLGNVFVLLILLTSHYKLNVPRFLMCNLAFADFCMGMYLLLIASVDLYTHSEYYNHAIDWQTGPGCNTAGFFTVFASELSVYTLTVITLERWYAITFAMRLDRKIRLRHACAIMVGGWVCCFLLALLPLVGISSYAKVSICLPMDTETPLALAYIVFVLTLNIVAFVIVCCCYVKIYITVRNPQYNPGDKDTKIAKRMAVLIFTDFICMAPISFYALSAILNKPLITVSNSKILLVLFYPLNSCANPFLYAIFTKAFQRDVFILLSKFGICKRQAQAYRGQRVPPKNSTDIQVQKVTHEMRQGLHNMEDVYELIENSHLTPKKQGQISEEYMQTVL

Cc1ccc(N)cc1
not listed: [14] | [15] | [16] | [17]
inactive: all other assays above

C=CCN=C=S
not listed: [14] | [15] | [16] | [17]
inactive: all other assays above

O=C(O)CCCc1ccc(N(CCCl)CCCl)cc1
inactive: all assays above

C[C@H]1C(=O)O[C@@H]2CCN3CC=C(COC(=O)[C@](C)(O)[C@]1(C)O)[C@H]23
not listed: [9] | [10] | [14] | [15]
inactive: all other assays above

O=C(O)Cc1ccccc1
not listed: [6] | [7]
inactive: all other assays above

OCCCCO
not listed: [14] | [15]
inactive: all other assays above

Cc1ccccc1N
not listed: [14] | [15] | [17]
inactive: all other assays above

O=C/C=C/c1ccccc1
not listed: [14] | [16]
inactive: all other assays above

O=[N+]([O-])c1ccc(Cl)c(Cl)c1
not listed: [14] | [15] | [16]
inactive: all other assays above

[N-]=[N+]=CC(=O)OC[C@H](N)C(=O)O
not listed: [14] | [15] | [17]
inactive: all other assays above
